From PubChem BioAssay come the findings set out here.

Active and inactive are the calls of the source. Unless noted, the rule behind the calls is not given here.

Assay [1] in a line: compounds binding Alexa647 anti-His antibody – biochemical, small-molecule microarray, 635 nm fluorescence, artefact control for SMM control protein annotation, primary screen (AID 1128).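 Note: score merges feature fluorescence with signal-to-noise for each printed compound spot.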 The conditions noted are these: higher = more signal.
The test system of assay [2] is Human papillomavirus type 1a E7 protein (residues 1-88). Description: HPV1a E7 small-molecule binders, primary screen, biochemical, small-molecule microarray, residues 1-88, 635 nm (AID 1129). The conditions noted are these: small-molecule microarray binding, fluorescence 635 nm; higher = more signal.
The target in assay [3] is Focal adhesion kinase 1 (Homo sapiens) (UniProt Q05397). The assay is described as follows: PTK2 protein binding on printed compound slides – biochemical, small-molecule microarray, 635/667 nm fluorescence, BSA, DTT, primary screen (AID 1130).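 Note: composite of spot emission at 667 nm and signal to noise over triplicate slides.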 Conditions: 635 nm fluorescence, higher = more signal.
Sequence of Focal adhesion kinase 1 (Homo sapiens) (Q05397 whole entry, looked up): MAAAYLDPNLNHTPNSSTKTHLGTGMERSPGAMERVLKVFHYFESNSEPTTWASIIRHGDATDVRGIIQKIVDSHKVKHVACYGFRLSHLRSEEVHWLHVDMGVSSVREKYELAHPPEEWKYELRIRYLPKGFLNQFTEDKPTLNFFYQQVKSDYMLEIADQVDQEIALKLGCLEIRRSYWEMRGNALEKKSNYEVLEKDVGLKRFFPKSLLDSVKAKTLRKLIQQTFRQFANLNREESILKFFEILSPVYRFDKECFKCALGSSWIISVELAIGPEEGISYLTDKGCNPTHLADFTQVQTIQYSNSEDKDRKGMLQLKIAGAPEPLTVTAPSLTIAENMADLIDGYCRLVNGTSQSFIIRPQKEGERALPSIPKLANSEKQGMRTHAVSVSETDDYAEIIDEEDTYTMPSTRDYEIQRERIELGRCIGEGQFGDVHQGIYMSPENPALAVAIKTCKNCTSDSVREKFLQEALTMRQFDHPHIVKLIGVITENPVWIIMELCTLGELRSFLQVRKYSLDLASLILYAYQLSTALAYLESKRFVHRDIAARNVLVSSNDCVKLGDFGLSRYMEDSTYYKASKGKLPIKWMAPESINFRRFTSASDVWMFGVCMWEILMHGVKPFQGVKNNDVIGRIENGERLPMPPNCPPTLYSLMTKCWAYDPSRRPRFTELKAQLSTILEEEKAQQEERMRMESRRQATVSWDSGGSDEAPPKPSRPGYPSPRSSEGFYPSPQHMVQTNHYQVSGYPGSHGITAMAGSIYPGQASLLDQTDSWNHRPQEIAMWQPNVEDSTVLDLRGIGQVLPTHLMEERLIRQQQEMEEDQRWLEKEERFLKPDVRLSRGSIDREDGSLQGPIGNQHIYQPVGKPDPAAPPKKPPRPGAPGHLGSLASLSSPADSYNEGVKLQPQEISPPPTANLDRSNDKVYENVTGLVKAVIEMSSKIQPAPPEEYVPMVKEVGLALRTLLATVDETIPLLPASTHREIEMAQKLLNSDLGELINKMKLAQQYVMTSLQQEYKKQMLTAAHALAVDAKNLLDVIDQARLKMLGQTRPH
Assay [4] has as its system Fibrinogen (Alexa647-labelled). The assay is described as follows: Alexa647-fibrinogen binding to printed small molecules – biochemical, small-molecule microarray, 635/667 nm fluorescence, artefact control for SMM control-protein annotation, profiling panel (AID 1131).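 Note: z-score merges 667 nm fluorescence with per-spot signal-to-noise over triplicate slides.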 The conditions noted are these: fibrinogen-A647 binding fluorescence, higher = more signal.
Assay [5] deals with Follistatin (Homo sapiens) (UniProt P19883). Description: FST protein binding to printed compounds – biochemical, small-molecule microarray, 635/667 nm fluorescence, primary screen (AID 1132). The conditions noted are these: 635 nm fluorescence, higher = more signal.
Sequence of Follistatin (Homo sapiens) (P19883 whole entry, looked up): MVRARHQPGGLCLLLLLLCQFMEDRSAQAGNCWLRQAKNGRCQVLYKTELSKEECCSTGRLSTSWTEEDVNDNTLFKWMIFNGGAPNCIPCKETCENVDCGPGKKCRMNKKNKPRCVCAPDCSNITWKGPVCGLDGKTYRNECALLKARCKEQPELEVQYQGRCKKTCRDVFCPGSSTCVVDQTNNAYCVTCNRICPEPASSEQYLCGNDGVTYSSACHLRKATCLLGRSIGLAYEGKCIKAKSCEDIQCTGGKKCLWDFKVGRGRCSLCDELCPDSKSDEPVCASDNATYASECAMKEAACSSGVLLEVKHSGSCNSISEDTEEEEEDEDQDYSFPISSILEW
Assay [6] has as its target Fibroblast growth factor 2 (Homo sapiens) (UniProt P09038). Description: basic fibroblast growth factor binding to printed compounds – biochemical, small-molecule microarray, 635/667 nm fluorescence, primary screen (AID 1133). Conditions: FGF2, fluorescence 635/667, higher = more signal.
Assay [7] is described as follows: JC-1 mitochondrial potential readout, lung cancer cells – cell-based, A549, JC-1 fluorescence, basal, 24 h, 100 nL, profiling panel (AID 1138).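 Note: A549 lung adenocarcinoma cells under basal conditions with no added stimulus; test concentration not given here.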 Conditions: higher = more signal.
The test system of assay [8] is Lefty1. The assay is described as follows: Lefty1 protein binding to printed compounds – biochemical, small-molecule microarray, 635/667 nm fluorescence, primary screen (AID 1139). The conditions noted are these: fluorescence 635/667, higher = more signal.
Assay [9] concerns wheat germ agglutinin (Triticum aestivum), Alexa647-labelled. The assay is described as follows: Alexa647-WGA lectin binding to printed small molecules – biochemical, small-molecule microarray, 635/667 nm fluorescence, artefact control for SMM control-protein annotation, profiling panel (AID 1140).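 Note: score merges 667 nm feature emission with signal to noise over triplicate slides.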 Conditions: WGA-A647 binding, 635 nm fluorescence, higher = more signal.
The target of assay [10] is Luciferin 4-monooxygenase (Photinus pyralis) (UniProt P08659). Description: inhibition of purified Photinus pyralis luciferase – biochemical, luminescence, purified enzyme, 2006 set, primary screen (AID 1141).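 Note: cell-free assay with purified firefly luciferase at 100 ng per well in PBS; test concentration not given here.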 Conditions: purified firefly luciferase, SteadyGlo luminescence, 30 min; higher = more signal, called active from +8 up or from −8 down.
Sequence of Luciferin 4-monooxygenase (Photinus pyralis) (P08659 whole entry, looked up): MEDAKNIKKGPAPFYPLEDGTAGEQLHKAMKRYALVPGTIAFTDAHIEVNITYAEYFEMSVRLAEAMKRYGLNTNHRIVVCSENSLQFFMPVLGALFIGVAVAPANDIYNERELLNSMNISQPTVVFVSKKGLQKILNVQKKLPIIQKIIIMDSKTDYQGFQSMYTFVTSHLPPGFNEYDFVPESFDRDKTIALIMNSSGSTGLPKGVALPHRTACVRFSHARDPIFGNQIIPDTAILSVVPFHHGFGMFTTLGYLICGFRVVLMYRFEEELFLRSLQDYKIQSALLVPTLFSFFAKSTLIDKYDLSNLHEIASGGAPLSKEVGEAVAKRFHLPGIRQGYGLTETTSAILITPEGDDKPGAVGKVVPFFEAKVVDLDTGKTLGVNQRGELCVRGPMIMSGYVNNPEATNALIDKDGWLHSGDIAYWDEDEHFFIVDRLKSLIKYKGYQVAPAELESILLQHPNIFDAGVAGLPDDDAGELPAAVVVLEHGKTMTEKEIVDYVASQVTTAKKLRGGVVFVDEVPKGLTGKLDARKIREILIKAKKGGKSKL
The test system of assay [11] is Wnt5a (protein binding on small-molecule microarray). The assay is described as follows: small molecules binding Wnt5a protein – biophysical, small-molecule microarray, 635/667 nm fluorescence, primary screen (AID 1142).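 Note: fluorescence read at 667 nm with signal to noise per printed feature.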 The conditions noted are these: 635 nm fluorescence, higher = more signal.
A short description of assay [12]: ATP-based viability of Huh7 replicon cells – cell-based, CellTiter-Glo luminescence, basal, 48 h, cytotoxicity control for HCV replication inhibitor project, primary screen (AID 1143).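 Note: Huh7 hepatoma cells carrying a hepatitis C replication reporter with no stimulus; test concentration not given here.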 Conditions: higher = more signal, called active from +8 up or from −8 down. A general note: In antiviral work, replicon cells carry a viral genome segment that copies itself.
Assay [13] in a line: Pseudomonas biofilm growth suppression – PAO1 strain, BacTiter-Glo luminescence, LB-PBS, primary screen (AID 1144). Conditions: P. aeruginosa PAO1 biofilm, 12 h, higher = more signal.
A short description of assay [14]: basal CRE-LacZ reporter activity in PC12 – cell-based, unstimulated, primary screen (AID 1145). The conditions noted are these: no forskolin, luminescence, 4.5 h, higher = more signal, called active from +8 up or from −8 down.
Assay [15] is described as follows: forskolin-driven CRE-LacZ activity in PC12 – cell-based, CRE-LacZ reporter, forskolin-stimulated, primary screen (AID 1146).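 Note: PC12 cells with 6xCRE LacZ reporter stimulated by forskolin 10 µM; beta-galactosidase reporter signal reflecting CREB driven transcription.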 The conditions noted are these: luminescence, 4.5 h, higher = more signal, called active from +8 up or from −8 down.
Assay [16] addresses Streptavidin (Streptomyces avidinii) (UniProt P22629). Description: compounds binding control protein streptavidin – biophysical, small-molecule microarray, 635/667 nm fluorescence, artefact control for SMM compound annotation, primary screen (AID 1147).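 Note: signal reflects streptavidin binding to arrayed compounds as a control protein.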 The conditions noted are these: higher = more signal.
Assay [17] can be described thus: probe aInhba binding on compound microarray – biochemical, small-molecule microarray, 635/667 nm fluorescence, primary screen (AID 1148).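 Note: score merges 667nm spot fluorescence with signal-to-noise for antibody binding to printed compounds.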 The conditions noted are these: higher = more signal.
For assay [18], the target named is Torsin-1A (Homo sapiens) (UniProt O14656). The assay is described as follows: TOR1A wild-type binding on microarray – cell lysate, small-molecule microarray, lysate, 635/667 nm, primary screen (AID 1149). The conditions noted are these: COS7 hTOR1A-WT lysate, 635 nm fluorescence, higher = more signal.
Sequence of Torsin-1A (Homo sapiens) (O14656 whole entry, looked up): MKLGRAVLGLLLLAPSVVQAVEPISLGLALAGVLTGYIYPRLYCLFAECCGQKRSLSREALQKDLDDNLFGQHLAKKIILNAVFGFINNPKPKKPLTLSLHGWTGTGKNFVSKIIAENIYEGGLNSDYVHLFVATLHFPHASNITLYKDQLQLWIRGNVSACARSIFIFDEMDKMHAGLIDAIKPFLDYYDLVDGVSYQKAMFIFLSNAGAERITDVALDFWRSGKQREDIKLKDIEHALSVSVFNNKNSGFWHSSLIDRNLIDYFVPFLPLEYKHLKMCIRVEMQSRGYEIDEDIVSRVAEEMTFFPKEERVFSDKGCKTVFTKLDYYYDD
Assay [19] shares this target. The assay is described as follows: torsin A mutant lysate binding on microarrays – cell lysate, small-molecule microarray, COS7 lysate, 635/667 nm fluorescence, primary screen (AID 1150).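 Note: score pools 667 nm emission and signal to noise measuring lysate protein binding.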 The conditions noted are these: COS7 hTOR1A mutant lysate, 635 nm fluorescence, higher = more signal.
For assay [20], the system named is Sonic hedgehog protein (Shh). Description: Sonic hedgehog microarray binding compounds – biochemical, small-molecule microarray, 635/667 nm fluorescence, primary screen (AID 1151).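 Note: Shh protein binding to compounds spotted on small-molecule microarray slides; score combines spot fluorescence intensity with signal-to-noise across triplicate slides.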 Conditions: 635 nm fluorescence, higher = more signal.

Sequence of Streptavidin (Streptomyces avidinii) (P22629 whole entry, looked up): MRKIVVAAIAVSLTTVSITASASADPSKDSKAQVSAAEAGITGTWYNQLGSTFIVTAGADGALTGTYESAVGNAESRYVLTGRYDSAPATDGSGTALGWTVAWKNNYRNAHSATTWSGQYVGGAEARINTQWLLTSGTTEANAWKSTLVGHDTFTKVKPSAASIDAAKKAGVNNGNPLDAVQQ
Sequence of Fibroblast growth factor 2 (Homo sapiens) (P09038 whole entry, looked up): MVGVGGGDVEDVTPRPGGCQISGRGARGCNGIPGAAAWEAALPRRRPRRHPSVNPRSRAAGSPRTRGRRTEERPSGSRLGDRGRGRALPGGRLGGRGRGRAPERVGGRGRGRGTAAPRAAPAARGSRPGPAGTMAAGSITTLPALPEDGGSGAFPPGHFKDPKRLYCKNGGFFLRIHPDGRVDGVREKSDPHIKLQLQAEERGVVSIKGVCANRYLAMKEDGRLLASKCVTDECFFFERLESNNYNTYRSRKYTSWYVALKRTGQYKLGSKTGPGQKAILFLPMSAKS

For the compound `COc1ccc(C#Cc2ccc3c(c2)[C@]2(C(=O)N3)[C@H](C(=O)NC[C@H](O)c3ccccc3)[C@H]3C(=O)O[C@H](c4ccccc4)[C@H](c4ccccc4)N3[C@@H]2c2ccc(OCCO)cc2)cc1`, the composite z-score in assay [1] worked out at 0.408; in assay [2], 0.991; in [3], 0.303; in [4], 0.964; in assay [5], 1.36; in assay [6] it was 1.19. The composite z-score is 1.22 in assay [8]; 1.13 in [9]; 0.628 in assay [11]; 0.59 in assay [16]; -0.0173 in [17]; 0.369 in assay [18]. Besides, the composite z-score in assay [19] turned out to be 0.869; in assay [20] it was 1.96. For the same compound, the z-score in assay [7] is -1.96; in [10] it was -1.58 (inactive); in [12], -2.89 (inactive); in assay [13], -0.563 (inactive); in assay [14], 0.478 (inactive); in assay [15], -0.447 (inactive).
On to `O=c1cccc(C=Cc2ccccc2)o1`, for which the composite z-score is -0.23 in [1]; -0.191 in assay [2]; -0.599 in [3]; -0.58 in [4]; -0.723 in assay [5]; -1.63 in [6]. Besides, the composite z-score in [8] was -0.282; in assay [9], -0.531; in [11], -0.276; in [16], -0.532; in [17] it was 0.144; in assay [18], -0.994. The values for the composite z-score in [19] and in assay [20] were -0.711 and -0.604, respectively. Besides, the z-score in assay [7] is 0.302; in assay [10] it was 1.35 (inactive); in assay [12], -0.273 (inactive); in assay [13] it was -0.544 (inactive); in assay [14], -0.676 (inactive); in assay [15], 0.801 (inactive).
On to `CC(C)c1ccc(NN2C(C(O)c3c(F)cccc3Cl)C=CC3C(=O)N(c4ccccc4)C(=O)C32)cc1` (stereo not given), for which the composite z-score in assay [1] is 0.825; in [2], 1.13; in assay [3], 0.823; in assay [4] it was 0.935; in [5], 1.02; in assay [6], -0.0904. Besides, the composite z-score is -0.0553 in [8]; 0.959 in [9]; 0.658 in assay [11]; 1.47 in [16]; 0.765 in assay [17]; 0.213 in assay [18]. Also, the composite z-score in [19] is -0.164; in [20], -0.182. Moreover, the z-score is -1.27 in [7]; -1.12 (inactive) in assay [10]; -0.78 (inactive) in assay [12]; -0.53 (inactive) in assay [13]; -0.519 (inactive) in [14]; 0.746 (inactive) in assay [15].
Turning to `COCCOC(=O)N1C(=O)[C@@]2(c3cc(C#CCC(C(=O)OC)C(=O)OC)ccc31)[C@H](c1ccc(O)cc1)N1[C@H](c3ccccc3)[C@H](c3ccccc3)OC(=O)[C@H]1[C@@H]2C(N)=O`, the composite z-score turned out to be 1.54 in assay [1]; 1.23 in assay [2]; 0.242 in assay [3]; 0.75 in assay [4]; 0.857 in [5]; 1.33 in assay [6]. Besides, the composite z-score in assay [8] amounted to 0.366; in [9], 0.252; in assay [11], 0.641; in assay [16], 1.04; in assay [17], 0.215; in assay [18], 1.61. Also, the composite z-score in assay [19] came to 1.35; in [20] it was 0.922. Besides, the z-score was -0.82 in assay [7]; -0.78 (inactive) in assay [10]; -0.427 (inactive) in assay [12]; 0.075 (inactive) in assay [13]; -0.329 (inactive) in assay [14]; 0.305 (inactive) in assay [15].
In the case of `C=CCC(OC(C)=O)[C@@H]1[C@@H](N(Cc2ccc(-c3ccccc3)cc2)C(=O)Cc2ccc(OC)cc2)c2cc(OCCCO)ccc2N1C(=O)c1ccc2ccccc2n1` (stereo not given in full), the composite z-score in [1] turned out to be 0.009; in assay [2] it was 0.0656; in assay [3] it was 0.0569; in [4], 0.534; in assay [5], 0.45; in [6] it was 0.635. In addition, the composite z-score in assay [8] is 0.221; in assay [9], 0.22; in [11], -0.167; in assay [16], 0.437; in assay [17], -0.0471; in assay [18], -0.0598. Moreover, the composite z-score in assay [19] was 0.0615; in [20], -0.111. For the same compound, the z-score is 1.34 in assay [7]; -0.592 (inactive) in assay [10]; -1.53 (inactive) in [12]; 0.321 (inactive) in [13]; 0.409 (inactive) in assay [14]; 0.677 (inactive) in [15].
Turning to `[N-]=[N+]=NCc1ccccc1C[C@]1(C(=O)NCCN2CCOCC2)N=C(c2ccc(OCCCO)cc2)O[C@H]1c1ccccc1N=[N+]=[N-]`, the composite z-score was 0.853 in assay [1]; 1.25 in [2]; 0.669 in assay [3]; 0.989 in [4]; 0.714 in assay [5]; 0.0056 in assay [6]. In addition, the composite z-score in assay [8] was -0.209; in [9], 0.976; in [11] it was 0.152; in assay [16] it was 1.05; in [17], 0.279; in assay [18], 0.304. In addition, the results for the composite z-score in assay [19] and in assay [20] were 0.283 and -0.0478, respectively. The z-score in [7] was 1.29; in assay [10], -7.78 (inactive); in assay [12], -3.01 (inactive); in assay [13] it was -0.446 (inactive); in assay [14] it was 1.65 (inactive); in [15] it was -0.891 (inactive).
